Screening data as filed in PubChem.
Tb PFK inh-1: blocks T. brucei phosphofructokinase | O15648 | T. brucei PFK, ADP-Glo luminescence | Potency, µM (top dose mostly 57.5 µM), without a hit: at the top dose activity, negative = inhibition, most hits filed as inhibitors | 330,000 compounds, 0.17% hits | AID 485367;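 further: 0% = uninhibited 1x PFK enzyme wells and -100% = no-enzyme wells; nearly all actives have a fitted effect of over 60% in size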
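Compounds were pin-transferred as a titration series up to 57 uM into substrate buffer (0.5 mM F6P, 0.1 mM ATP, pH 8.0), then 1.25 nM PFK was added and reactions ran 45 min before ADP-Glo detection.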
MBNL1-CUG inh: MBNL1-poly(CUG) RNA binding inhibition; Q9NR56; TR-FRET MBNL1-His/biotin-(CUG)12 binding, 665/545 ratio; Potency, µM (doses to about 57.5 µM), for the others: at the highest dose activity change, negative = inhibition, usual class: inhibitors; 280,000 compounds, 0.036% hits; active means well fitted inhibition curve with a large enough effect in the signal ratio, with a control signal flat, not every such curve was filed as active; inconclusive means small, poorly fitted or top-dose-only effect, or effect the other way, or a change in a side signal; inactive means no such curve, though single readings can be large or run the other way; the % refers to the signal ratio; further: on the % scale 0 is the no-effect control and ±100 the full control effect
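TR-FRET between His-tagged MBNL1 and biotin-(CUG)12 RNA, detected with Tb anti-His antibody (0.055 ng/ul) and streptavidin-XL665 (5 nM), 60 min at room temperature. Compounds titrated 92 nM to 58 uM; 665/545 nm ratio normalized to buffer and complex controls.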
BCR signal inh: chronic active BCR signaling inhibition; ABC-DLBCL IkBa-CBG/CBR reporter, luminescence ratio, 4 h; Potency, µM (top dose mostly 46.1 µM), inactives show at the top dose activity change, negative = inhibition, usual class: inhibitors; 340,000 compounds, 0.05% hits; AID 493014; active means well fitted inhibition curve with a large enough effect in the signal ratio, with a control signal flat, not every such curve was filed as active; inconclusive means small, poorly fitted or top-dose-only effect, or effect the other way, or a change in a side signal; the % refers to the signal ratio;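 further: plate controls were basal doxycycline-induced cells for no effect and cells given 10 µM MG132 for full effect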
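TMD8 ABC-DLBCL cells carrying doxycycline-inducible green luciferase fused to IkappaBalpha plus unfused red luciferase were exposed to compounds (up to 46 uM) for 4 hrs at 37C. Activity came from the overlap-corrected green/red luminescence ratio.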
B2AR arrestin: beta2AR (human) beta-arrestin recruitment activity; AID 492947; beta-arrestin recruitment to beta2AR, cell-based reporter; 330,000 compounds, 0.02% hits; Potency, µM (doses to about 46.1 µM), for inactives: at the highest dose activation, hits mostly activators; P07550;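 further: 0% = DMSO controls and full agonism = EC100 isoproterenol or metaproterenol; nearly all actives have a fitted effect of over 65% in size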
Target sequence (P07550 whole entry, looked up): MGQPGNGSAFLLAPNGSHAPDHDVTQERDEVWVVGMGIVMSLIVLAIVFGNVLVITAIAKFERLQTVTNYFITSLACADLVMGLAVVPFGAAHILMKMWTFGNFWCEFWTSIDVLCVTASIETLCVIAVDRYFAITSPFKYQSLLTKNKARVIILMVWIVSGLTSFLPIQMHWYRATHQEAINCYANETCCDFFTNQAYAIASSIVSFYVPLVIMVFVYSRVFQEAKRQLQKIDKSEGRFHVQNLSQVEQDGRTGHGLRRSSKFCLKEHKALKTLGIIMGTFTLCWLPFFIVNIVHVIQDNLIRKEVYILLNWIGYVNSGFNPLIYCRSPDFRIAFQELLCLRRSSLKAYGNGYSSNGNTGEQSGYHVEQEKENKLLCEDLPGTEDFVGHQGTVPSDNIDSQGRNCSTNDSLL
TbPFK ATP: orthogonal confirmation of T. brucei phosphofructokinase inhibitors; shares compounds with Tb PFK inh-1; Tb PFK enzyme, ATP depletion, Kinase-Glo Plus luminescence; Potency, µM (top dose mostly 57.5 µM), for inactives: at the top dose inhibition; 1,100 compounds, 47% hits; AID 504636; calls by dose curve; further: nearly all actives have a fitted effect of over 60% in size
Tb PFK inh-2: T. brucei PFK enzyme inhibition, hit validation | Potency, µM (titrated, usually from 57.5 µM), without a hit: at the highest dose activity change, negative = inhibition, actives largely listed as inhibitors | shares compounds with Tb PFK inh-1 | 1,100 compounds, 41% hits | purified T. brucei PFK, ADP-Glo luminescence, 45 min;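 further: plate controls were full PFK enzyme control for no effect and no enzyme control for full effect; nearly all actives have a fitted effect of over 60% in size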
* marks the source's active call; other numbers are inactive results; ? = inconclusive; nt = no result shown; ! = a repeat was not active; [ ] = remark or other dose. Hits are enriched below; roughly 0.27% of the tested compounds scored in any of these assays. Unless noted, the call rests on the fitted dose curve; in most records, active means well fitted curve in the direction sought with a large enough effect; inconclusive means small, poorly fitted or top-dose-only effect, or another doubt; inactive means no such curve, though single readings can be large; an effect the other way counts as inactive or inconclusive. Potency means the concentration at half of the fitted maximal effect.

SMILES	Tb PFK inh-1	MBNL1-CUG inh	BCR signal inh	B2AR arrestin	TbPFK ATP	Tb PFK inh-2
Oc1ccc(/C=N/NC(=S)Nc2cccnc2)c(O)c1O	?	3%	9%	0%	3µM*	7.6µM*
O=[N+]([O-])c1ccc(Sc2cccc[n+]2[O-])c2nonc12	11µM*	?	?	1%	2.7µM*	9.5µM*
COc1ccc(NC(=O)Nc2cccc3c2O[C@@H](CN(C)S(=O)(=O)c2cn(C)cn2)[C@@H](C)CN([C@H](C)CO)C3=O)cc1	3%	nt	-1%	0%	nt	nt
Cn1cc(C(=O)NCc2ccccc2)c(=O)c2cc(S(=O)(=O)N3CCCCCC3)ccc21	nt	nt	6%	nt	nt	nt
Cc1ccc(CNC(=O)Cc2c(C(=O)O)c(C)cn2C)cc1	nt	nt	13%	nt	nt	nt
COc1cccc(N2CC(NC(=O)C(c3ccccc3)c3ccccc3)CC2=O)c1 (stereo not given)	nt	nt	-2%	nt	nt	nt
CCCCCCC1(C)NC(=O)N(C(C)C(=O)Nc2ccc(N3CCOCC3)cc2)C1=O (stereo not given)	-1%	nt	4%	0%	nt	nt
Cc1ccc(C(=O)OCC(=O)Nc2ccc3[nH]c(=O)[nH]c3c2)cc1S(=O)(=O)N1CCOCC1	-2%	nt	-6%	3%	nt	nt
O=C(COC(=O)c1ccccc1O)Nc1cccc(S(=O)(=O)NC2=NCCCCC2)c1	13µM*	-10%	-5%	0%	?	?
CCOC(=O)c1c(NC(=O)c2ccc(S(=O)(=O)N(CCOC)CCOC)cc2)sc2c1CC(C)(C)NC2(C)C	nt	nt	3%	nt	nt	nt
O=C(CC1C[C@H](C(=O)N2CCOCC2)[C@@]2(CCC3CCCC3)c3[nH]c4ccccc4c3CCN2C1=O)NCC12CC3CC(CC(C3)C1)C2 (stereo not given in full)	4%	nt	-2%	-1%	nt	nt
O=c1ccc2c(-c3ccccc3)c3ccc(O)cc3oc-2c1	12µM*	?	-3%	0%	13%	-10%
Oc1ccc(/C=N/Nc2nccnc2Cl)cc1	?	?	?	0%	-31%	19µM*
COc1ccc(NC(=O)N(C)C[C@@H]2Oc3ccc(NC(=O)NC(C)C)cc3CC(=O)N([C@H](C)CO)C[C@@H]2C)cc1	0%	nt	?	0%	nt	nt
COc1cccc(NC(=O)CN(C2=NC3CS(=O)(=O)CC3S2)c2cccc(C)c2)c1 (stereo not given)	-1%	-20%	?	0%	nt	nt
COc1ccc(OC)c(NC(=O)COc2ccc3c(c2)CCC3)c1	0%	nt	?	-3%	nt	nt
C=C(C)C(=O)Nc1ccc2c(c1)OCCOCCOCCO2	11µM*	-7%	-2%	-1%	0.54µM*	0.67µM*
CCc1ccccc1NC(=O)CSc1ccsc1[N+](=O)[O-]	?	nt	4%	0%	?	?
COc1cc([N+](=O)[O-])c2ncsc2c1	-7%	?	2%	0%	nt	nt
Fc1ccc(/C=N/Nc2nccnc2Cl)cc1	-12%	23%	-2%	0%	nt	nt
Cc1c(C(=O)OCc2ccccc2)[nH]c2c1C(=O)CC(c1ccco1)C2 (stereo not given)	?	1%	?	0%	?	?
COc1ccc(Cl)cc1C(=O)NNC(=O)COC(=O)CCN=C1NS(=O)(=O)c2ccccc21	?	nt	-3%	0%	-28%	?
Cc1ccsc1CN(C(=O)c1ccc([N+](=O)[O-])cc1)C1CCS(=O)(=O)C1 (stereo not given)	1%	?	1%	0%	nt	nt
Fc1ccc(C2CC(c3ccco3)=Nc3ccccc3S2)cc1 (stereo not given)	?	3%	?	0%	7%	-12%
CCc1cc(CNC(=O)c2ccc(OC3CCN(CCc4ccccc4)CC3)cc2)on1	15µM*	-6%	-8%	0%	17µM*	21µM*
SMILES	Tb PFK inh-1	MBNL1-CUG inh	BCR signal inh	B2AR arrestin	TbPFK ATP	Tb PFK inh-2
O=C(COC(=O)Cc1c(Cl)cccc1Cl)Nc1ccc2[nH]c(=O)[nH]c2c1	?	nt	-15%	0%	?	?
COC(=O)N1CCN(c2ccc(Cl)c(Cl)c2)CC1	30µM*	-6%	?	0%	24µM*	30µM*
O=C(O)CCc1nn2cc(-c3ccccc3)nc2[nH]c1=O	?	12%	-1%	0%	-3%	10%
COc1ccccc1N(CC1CO1)S(=O)(=O)c1ccc(C)cc1 (stereo not given)	-1%	0%	-8%	0%	nt	nt
COc1ccc(C2=Nn3c(nnc3-c3ccccc3C(F)(F)F)SC2)cc1OC1CCOC1 (stereo not given)	3%	nt	-14%	0%	nt	nt
CCCCNS(=O)(=O)c1ccc2nc(-c3cccnc3)cc(C(=O)NCCC)c2c1	nt	nt	-9%	nt	nt	nt
Cc1c(NC(=O)c2ccc(S(=O)(=O)N(C)C)cc2)cccc1-n1cnnn1	-9%	nt	0%	-1%	nt	nt
O=C(C1CCN(c2ncnc3c2nc2n3CCCCC2)CC1)N1CCN(c2cccc(Cl)c2)CC1	9.5µM*	-7%	5%	0%	24µM*	?
Cc1ccc(CN2CCN(C3CCN(C(=O)Nc4ccc(C)cc4Cl)CC3)C(=O)C2=O)cc1	nt	nt	1%	nt	nt	nt
O=C(COC(=O)Cc1ccc(Cl)c(Cl)c1)NCc1ccco1	?	nt	2%	-1%	13µM*	?
CN1CCN(C(=O)c2sc(=S)n(-c3ccccc3)c2N)CC1	11µM*	?	-3%	0%	3.8µM*	5.4µM*
O=C(CCSCCc1ccccn1)Nc1ccccc1C(F)(F)F	nt	nt	-6%	nt	nt	nt
Nn1c(Cc2cccc3ccccc23)n[nH]c1=S	?	nt	?	0%	1.5µM*	2.1µM*
CC(/C=C\c1cccnc1)=C/C(=O)O	15µM*!	7%	1%	4%	?	27µM*
Cc1ccc(N2C(=O)[C@@H]3[C@H](C2=O)C2c4ccccc4C=CN2[C@@H]3C(=O)c2ccco2)cc1 (stereo not given in full)	9%	?	4%	0%	nt	nt
N#Cc1ccc2ccn(CC(=O)NC3CCCCC3)c2c1	-17%	27%	1%	-1%	nt	nt
NCCOc1ccccc1OCCN	-2%	-5%	?	-1%	nt	nt
CCNC(=O)C1CCN(Cc2cc3ccccc3n2Cc2ccc(C)cc2)CC1	nt	nt	4%	nt	nt	nt
O=C(Nc1cnc(N2CCN(c3ccccc3)CC2)c(C(=O)O)c1)c1cccs1	nt	nt	-1%	nt	nt	nt
Cc1c(N2C(=O)/C(=C\c3ccccc3O)SC2=S)c(=O)n(-c2ccccc2)n1C	21µM*	13%	?	-2%	?	-30%
COc1ccccc1CNC(=O)CSc1ccsc1[N+](=O)[O-]	-14%	?	11%	0%	nt	nt
S=C(NCc1ccc(Cl)c(Cl)c1)NCc1ccco1	27µM*	-2%	7%	-1%	11µM*	21µM*
